# nsP2pro inh = blocks chikungunya virus nsP2 protease peptide cleavage; Potency, µM (titrated, usually from 24.9 µM), for inactives: at the top dose activity change, negative = inhibition, usual class: inhibitors; Q8JUX6; 31,000 tested, 1.1% active; FRET peptide cleavage, nsP2pro, fluorescence 1 h; further: nearly all actives have a fitted effect of over 60% in size
#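 Recombinant nsP2pro (150 nM) was preincubated with compound 15 min at room temperature in 10 mM Tris-HCl pH 8.0, 0.01% Tween 20. Peptide 2 FRET substrate (2.5 uM) was then added and fluorescence read after 1 h. Seven-point series, up to 25 uM.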
# CHIKV nsP2 cell = secondary cell-based test for CHIKV nsP2 protease inhibitors. 450 tested, 10% active. cell-based CHIKV nsP2 protease reporter assay. Potency, µM (titrated, usually from 51.1 µM), for inactives: at the top dose activity change, negative = inhibition, hits mostly inhibitors. shares compounds with nsP2pro inh. AID 1964100; further: nearly all actives have a fitted effect of over 70% in size
# CHIKV NSP2 FL = full-length CHIKV NSP2 protease inhibition, selectivity; shares compounds with nsP2pro inh; Full-length CHIKV NSP2 protease enzymatic counterscreen; Potency, µM (titrated, usually from 50.7 µM), inactives show at the top dose activity change, negative = inhibition, actives largely listed as inhibitors; 410 tested, 39% active; further: nearly all actives have a fitted effect of over 65% in size
# Furin counter = human furin inhibition, counterscreen for nsP2pro inhibitors; shares compounds with nsP2pro inh; Recombinant human furin enzymatic counterscreen, fluorogenic substrate; 410 tested, 6% active; AID 1964102; Potency, µM (titrated, usually from 50.6 µM), inactives show at the top dose activity change, negative = inhibition, usual class: inhibitors
# NS23 peptide cs = selectivity test for CHIKV nsP2 protease inhibitors: endogenous NS2/3 peptide. shares compounds with nsP2pro inh. Purified CHIKV nsP2 protease, endogenous NS2/3 peptide cleavage. Potency, µM (titrated, usually from 51 µM), for inactives: at the highest dose activity change, negative = inhibition, hits mostly inhibitors. 410 tested, 34% active. AID 1964103; further: nearly all actives have a fitted effect of over 55% in size
# Papain cs = inhibits papain in a CHIKV nsP2 protease selectivity counterscreen | 410 tested, 5% active | purified papain protease activity, enzymatic inhibition | shares compounds with nsP2pro inh | AID 1964104 | Potency, µM (top dose mostly 51 µM), without a hit: at the top dose activity change, negative = inhibition, most hits filed as inhibitors
# Target sequence (P00784 whole entry, looked up): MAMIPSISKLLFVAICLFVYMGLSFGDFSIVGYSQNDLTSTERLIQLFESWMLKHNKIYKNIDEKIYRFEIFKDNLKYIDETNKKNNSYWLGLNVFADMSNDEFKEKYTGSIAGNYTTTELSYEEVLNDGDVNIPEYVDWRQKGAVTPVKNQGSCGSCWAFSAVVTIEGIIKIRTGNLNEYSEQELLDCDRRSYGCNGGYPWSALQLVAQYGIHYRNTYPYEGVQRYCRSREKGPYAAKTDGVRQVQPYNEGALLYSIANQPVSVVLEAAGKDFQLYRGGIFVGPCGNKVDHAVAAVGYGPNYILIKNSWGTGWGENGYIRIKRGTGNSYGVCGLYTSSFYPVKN
# nsP2pro confirm = CHIKV nsP2 protease inhibition, confirmatory qHTS; Potency, µM (doses to about 25.5 µM), for inactives: at the top dose activity change, negative = inhibition, hits mostly inhibitors; shares compounds with nsP2pro inh; CHIKV nsP2 protease enzymatic activity, qHTS; 410 tested, 43% active; further: nearly all actives have a fitted effect of over 75% in size
# HCV NS3 counter = selectivity counter-screen for CHIKV nsP2 protease inhibitors: HCV NS3/4A; shares compounds with nsP2pro inh; HCV NS3/4A protease biochemical counterscreen; Potency, µM (series often up to 50.9 µM), most hits filed as inhibitors; 410 tested, 20% active; further: nearly all actives have a fitted effect of over 55% in size
# Starred values were filed as active, the others as inactive; i = inactive; ? = inconclusive; ! = not confirmed by another sample; [ ] = remark or other dose. The full list was thinned out, with hits kept by preference. The call rests on the fitted dose curve. On the % scale 0 is the no-effect control and ±100 the full control effect; potency means the concentration at half of the fitted maximal effect.
SMILES,nsP2pro inh,others
COc1ccc2c(O[C@H]3CC4C(=O)N(C)CCCC/C=C\[C@@H]5C[C@@]5(C(=O)NS(=O)(=O)C5CC5)NC(=O)[C@@H]4C3)cc(-c3nc(C(C)C)cs3)nc2c1C (some centres undefined),72.7%,
CNc1oc(-c2ccc3c(c2)OCCO3)nc1C#N,0.2%,
CC(C)S(=O)(=O)c1ccc2nccc(Nc3ccc4scnc4c3)c2c1,27.0%,
CC1=C(C(=O)Nc2nc3ccccc3s2)C(c2[nH]ncc2Cl)N=C(Nc2nc3ccccc3o2)N1 (centres undefined),4.8%,
O=C(O)CSc1nnc(Br)n1-c1ccc(C2CC2)c2ccccc12,1.2%,
CC(C)(C)OC(=O)N1CCC(c2c(C(=O)NCCc3ccccc3)cnn2-c2ccc(F)cc2F)CC1,3.8%,
CNc1nc2c(s1)C(c1ccccc1F)CC(=O)N2 (centres undefined),1.58µM*,CHIKV nsP2 cell=7.9%;CHIKV NSP2 FL=3.26µM*;Furin counter=-8.6%;NS23 peptide cs=4.61µM*;Papain cs=13.6%;nsP2pro confirm=2.83µM*;HCV NS3 counter=?
NCCNc1ccc(NCCN)c2c1C(=O)c1ccncc1C2=O,39.8%,
Cc1cc(C)nc(NC(=S)N2CCN(c3ccc(Cl)nn3)CC2)c1,-9.5%,
O=C(NCc1ccccc1)c1cc2sccc2n1Cc1ccc(F)cc1,7.1%,
COc1ccc(NC(=O)[C@@H]2C[C@H](c3ccc(F)cc3)N(Cc3ccccc3Cl)C2)cn1,3.2%[39.2 µM],
CCOc1ccc(/C=C(\C#N)C(=O)Nc2sc3c(c2C(=O)OC)C(C(=O)OC)CC3)cc1OC (centres undefined),0.849µM*,CHIKV nsP2 cell=-0.7%;CHIKV NSP2 FL=?;Furin counter=2.3%;NS23 peptide cs=5.8µM*;Papain cs=-4.4%;nsP2pro confirm=4µM*;HCV NS3 counter=i
Cc1coc2c1C(=O)C(=O)c1c-2ccc2c(C)cccc12,?,CHIKV nsP2 cell=-1.6%;CHIKV NSP2 FL=?;Furin counter=-13.5%;NS23 peptide cs=?;Papain cs=?;nsP2pro confirm=?;HCV NS3 counter=i
CCOC(=O)c1cccc(CNc2ccc(N(C)C(=O)Nc3ccccc3)cc2)c1,?,CHIKV nsP2 cell=?;CHIKV NSP2 FL=-12.9%;Furin counter=-11.3%;NS23 peptide cs=-7.5%;Papain cs=?;nsP2pro confirm=-3.2%;HCV NS3 counter=i
CC(C)CC(=O)N1[C@@H](c2ccco2)[C@@H](CO)C[C@]12CCCCN(CCO)C2=O,?,CHIKV nsP2 cell=-2.0%
CCS(=O)(=O)c1ncc(Cl)c(C(=O)N(Cc2ccccc2)Cc2ccco2)n1,10.7µM*,CHIKV nsP2 cell=3.26µM*;CHIKV NSP2 FL=16.3µM*;Furin counter=-2.6%;NS23 peptide cs=5.17µM*;Papain cs=-5.5%;nsP2pro confirm=4.49µM*;HCV NS3 counter=i
CC(C)Oc1ccc(-c2c[nH]cc2CN(C)CCN)cc1,59.8%,
CC1=C(C(=O)OCC2CCCCC2)C(c2ccccc2F)CC(=O)N1 (centres undefined),-8.0%,
COc1ccc(N2CC3CCC(C2)N3CC2CCCC2)cc1,-15.3%[39.2 µM],
c1cncc(CN2CCn3c(nnc3C3CCCNC3)C2)c1 (centres undefined),?,CHIKV nsP2 cell=6.8%
COCCCNC(=O)c1cnn(-c2ccc(F)cc2F)c1C1CCNCC1,51.7%,CHIKV nsP2 cell=5.4%;CHIKV NSP2 FL=16.3µM*;Furin counter=-5.9%;NS23 peptide cs=?;Papain cs=-4.0%;nsP2pro confirm=?;HCV NS3 counter=?
O=C(CCn1cccn1)NC1CC(=O)N(Cc2cccc3ccccc23)C1 (centres undefined),-1.0%,
Fc1ccc2nc(CCC#Cc3ccccn3)cn2c1,?,CHIKV nsP2 cell=-2.5%;CHIKV NSP2 FL=10.9%;Furin counter=-5.7%;NS23 peptide cs=1.9%;Papain cs=10.9%;nsP2pro confirm=3.4%;HCV NS3 counter=i
CC(=O)Nc1ccc(-c2nc3ccccc3s2)cc1,i,
Cc1c(Cl)cccc1NC(=O)c1cc2sccc2n1Cc1ccc(F)cc1,7.94µM*,CHIKV nsP2 cell=?;CHIKV NSP2 FL=5.8µM*;Furin counter=-18.3%;NS23 peptide cs=16.3µM*;Papain cs=-8.2%;nsP2pro confirm=7.98µM*;HCV NS3 counter=8.19µM*
SMILES,nsP2pro inh,others
COC(=O)c1ccc2c(c1)/C(=C/c1cc(Br)c(O)c(Br)c1)C(=O)N2,i,
Cc1ccc(-n2c(C)cc(-c3nnc4n3CCCCC4)c2C)cc1,?,CHIKV nsP2 cell=20.6µM*;CHIKV NSP2 FL=?;Furin counter=-3.2%;NS23 peptide cs=?;Papain cs=-6.1%;nsP2pro confirm=?;HCV NS3 counter=?
CN1CC(C(=O)NCc2cccs2)NC1=O (centres undefined),-13.2%[39.2 µM],
CS(=O)(=O)c1ccc(Oc2cc(F)cc(C#N)c2)c2c1[C@H](O)[C@H](F)[C@@H]2F,-6.6%,
CCC(C)CNCC(=O)N1CCC2SC=CC2C1COc1cccc(C)c1 (centres undefined),60.3%,
CO/N=C(/C(=O)N[C@@H]1C(=O)N2C(C(=O)O)=C(CSC(=O)c3ccco3)CS[C@H]12)c1csc(N)n1,11.1µM*!,CHIKV nsP2 cell=-7.9%;CHIKV NSP2 FL=-5.0%;Furin counter=-5.2%;NS23 peptide cs=9.2%;Papain cs=?;nsP2pro confirm=-9.6%;HCV NS3 counter=i
O=C(N[C@H]1CCS[C@H]2CCC[C@@H](C(=O)O)N2C1=O)[C@@H](S)Cc1ccccc1,-25.1%,
COc1ccc(NC(=O)CNS(=O)(=O)c2cccs2)c(OC)c1,-16.4%,
CC(C)c1ccc(-n2cc(CN3CCCC(O)(CN(C)C)C3)cn2)cc1 (centres undefined),i,
Cc1noc(C)c1Cc1ccc(C(=O)N2CCCCCCNC(=O)[C@@H]3CCCC[C@@H]32)o1,-12.4%,
COC(=O)[C@@H](O)[C@H]1[C@@]2(C)CC3(O)[C@@H](C(=O)[C@H]2O)[C@]24O[C@]25CC(=O)O[C@@H](c2ccoc2)[C@]5(C)CCC4[C@]13C (some centres undefined),17.2%[10 µM],
C=CC(=O)N1CCN(c2nc(=O)n(-c3c(C)ccnc3C(C)C)c3nc(-c4c(O)cccc4F)c(F)cc23)[C@@H](C)C1,-1.1%,
Cc1ccc(OCCn2c(CCNC(=O)c3ccccc3Br)nc3ccccc32)cc1,-6.2%,
Cn1c(=O)cc(N2CCC[C@@H](N)C2)n(Cc2ccccc2C#N)c1=O,-13.3%,
CC1(C)CN2C(CSC(=NC3CCCCC3)NC3CCCCC3)=CSC2=N1,2.6%,
O=C(c1ccccc1)N1CCC2(CC1)C(=O)NN=C2C1CC1,1.8%[39.2 µM],
O=C(O)CCN(O)C(=O)CCCCCCCCC1CC1,6.7%,
O=C(NCCCc1ccccc1)c1nc2sccn2c1-c1cccc(C(F)(F)F)c1,i,
Cc1cc(-c2noc(CNC(=O)c3cc(-c4ccco4)[nH]n3)n2)no1,5.01µM*,CHIKV nsP2 cell=?;CHIKV NSP2 FL=-3.3%;Furin counter=-7.7%;NS23 peptide cs=-31.6%;Papain cs=-0.1%;nsP2pro confirm=-8.2%;HCV NS3 counter=10.3µM*

# Screening data: PubChem, National Center for Advancing Translational Sciences (NCATS)
